# The whole screen tested about 68,000 compounds, of which about 2,700 (4%) showed an effect of 50% or more. The list comes from a sample in which strong results are over-represented; it also holds similar structures and randomly drawn compounds.
# Tested on: Plasmodium berghei
# Assay: Screen against P. berghei liver stage (PbLuc), transformed with Luciferase, at 2uM
# Assay type: functional, HepG2
# Settings: tested at 2 uM
row,SMILES,INHIBITION [%]
1,Cc1cccc(-n2nnnc2C(C)(C)Nc2ccccc2C)c1,-20.72
2,COc1cc2cc(C)c(SCCN3CCCCC3)nc2cc1OC,11.74
3,O=S(=O)(N1CCN(CC2CC2)CC1)N1CCCC1c1ccco1 (centres undefined),-20.95
4,COc1ccc(Cl)cc1CS(=O)(=O)CC(=O)N(C)Cc1ccccc1F,51.94
5,CN(C(=O)c1ccc[nH]1)C1CC(=O)N(Cc2ccccc2)C1=O (centres undefined),29.91
6,CC1(C)CC1(C(=O)N1CC(c2cccnc2)C1)c1ccc(F)cc1 (centres undefined),41.05
7,CCOCc1nc2c(c(N3CCCn4nc(C)cc4C3)n1)CCNCC2,-31.55
8,c1ccc2oc(N3CCC(c4nncn4C4CC4)CC3)nc2c1,15.02
9,Cc1ccccc1C(C(=O)N(C)CCc1cn[nH]c1)N(C)C (centres undefined),-102.03
10,Cc1nc(C2CCCN(C(=O)c3ccco3)C2)no1 (centres undefined),51.32
11,Fc1cnc(N2CCC3(CC2)CN(Cc2cccs2)CCO3)nc1,43.29
12,CN(C)CCN1CC[C@@H]2O[C@@H](COCC(=O)N3CCCC3)CC[C@@H]21,-30.82
13,CCc1cc(CNC(=O)N(C2CC2)C(C)c2ccco2)on1 (centres undefined),-27.89
14,CN(CC1Cc2ccccc2CN1C)c1nc(N)nc2c1CCNCC2 (centres undefined),52.98
15,O=S(=O)(NCC1OCCc2cn(Cc3ccccn3)nc21)C1CC1 (centres undefined),50.32
16,O=C(NC1CC1)c1cn(C2CCN(c3cc(C4CC4)ncn3)CC2)nn1,-26.81
17,CC1(C)[C@@H]2CC=C(CN3CCCn4nc(C(=O)O)cc4C3)[C@H]1C2,-17.07
18,O=C1CC2(CCN(Cc3ccco3)C2)CN1c1ccc2c(c1)OCO2 (centres undefined),14.06
19,COc1nc2c(cc1C(=O)N1CCCOC(CN3CCCC3)C1)CCC2 (centres undefined),-8.45
20,Cc1nc2c(c(NC(C)C)n1)CCN(C(=O)CCO)CC2,-13.61
21,CCc1cc(N2CCCNCC2)n2nc(C)c(C)c2n1,14.23
22,Cc1cnc(N2C[C@@H]3[C@@H](C2)OCC(=O)N3CCN(C)C)nc1,30.58
23,COc1c(CNCCNC(=O)c2ccccc2)c(C)nn1C,33.82
24,CCn1nnc2c1C(COCCN(C)C)CN(S(=O)(=O)CC)C2 (centres undefined),29.19
25,CC(C)NC(=O)N1CCN(CC2CC2)CC2(CC(=O)N(C)C2)C1 (centres undefined),49.9
26,CCCc1cc(CN(C)C2CC(C)(C)NC(C)(C)C2)n[nH]1,62.51
27,O=C(Nc1nncs1)NC1CCCc2c1cnn2CCO (centres undefined),8.27

row,SMILES,INHIBITION [%]
1,CCOc1ncccc1NC(=O)NC1CCN(S(C)(=O)=O)CC1,-68.26
2,CC(C)NC(=O)[C@@]12CCO[C@@H]1CCN(Cc1ccc3c(c1)OCO3)C2,50.85
3,O=C1NCCCCC1NC(=O)N1CCCc2ccccc21 (centres undefined),12.66
4,CC(C1CC1)N(C(=O)NCCCn1nc2ccccn2c1=O)C1CC1 (centres undefined),1.07
5,Cc1ccccc1CC(=O)N[C@@H]1CCC[C@@H](N2CCNC(=O)C2)[C@@H]1O,29.06
6,NC(=O)c1cc(-c2cccc(C(=O)O)c2)cs1,67.28
7,NC(=O)CN1CCCCC1c1nc(N)ncc1-c1cccc(F)c1 (centres undefined),18.64
8,COCC(=O)N1CCN(C(=O)C2CCCCC2)[C@@H](C(=O)OC)C1,72.68
9,CCC(NC(=O)c1cccc(N2CCCC2=O)c1)c1ccc(OC)cc1 (centres undefined),30.34
10,CCOCCN1CCN(C=C2NN=C(c3occc3C)O2)CC1CC (centres undefined),24.82
11,Cn1ccnc1CN(CCO)Cc1ccc(C(F)(F)F)cc1,9.42
12,CCn1c(Nc2ccccc2OC)nc2c(C)nn(C)c2c1=O,-18.88
13,Cn1ccnc1-c1nc(NC2CCCC2)ncc1-c1cccc(F)c1,14.3
14,Cc1ccc(CN(C(=O)NCC(c2cccs2)N(C)C)C2CC2)o1 (centres undefined),-38.2
15,Cc1cnc(NC2CCc3c(ccc(=O)n3C)C2)nc1 (centres undefined),58.93
16,O=c1ccc2c(n1Cc1ccncc1)CCN(Cc1ccoc1)CC2,50.91
17,CN1C[C@@H](F)[C@@H](OCc2nc3ccc(C#N)cc3[nH]2)C1,52.91
18,CC(=O)c1c(C)nn(CC(=O)Nc2ccc(F)cc2)c1C,-16.43
19,COCC(=O)NC(Cc1cc(N(C)C)nc(C2CC2)n1)c1ccccc1 (centres undefined),7.93
20,CCn1cnnc1C1CCN(C(=O)c2cccc(C)c2C)CC1,1.02
21,CS(=O)(=O)N1Cc2nccn2CC(Cn2ncccc2=O)C1 (centres undefined),-9.42
22,Cc1nc2n(n1)CC(NCc1cc(Cl)c3c(c1)OCCCO3)CC2 (centres undefined),3.86
23,CCn1cc(-n2cc3nc(N4CCOCC4)[nH]cc-3c2=O)cn1,37.89
24,CNC1CCCN(Cc2noc(C3CC3)n2)C1 (centres undefined),8.91
25,CCc1nnc(CN(C)Cc2nc(-c3ccccc3Cl)oc2C)o1,15.84
26,CC(C)(C)n1ncc2c1NC(=O)CC2c1cccc(F)c1 (centres undefined),-10.58
27,Cc1cnc(N)c(C(=O)C2CCN(C(=O)C3CCC3)CC2)c1,61.16

# From ChEMBL document CHEMBL4513216, “Probing the Open Global Health Chemical Diversity Library for Multistage-Active Starting Points for Next-Generation Antimalarials” (ACS Infect Dis, 2020)
